This is an account of results in the supplement of paper PMC10670038.

The structures appear in SMILES notation. ± gives the standard deviation of the averaged measurements. Whole data set: some 2,000 compounds, median “relative cell viability vs DMSO, compound alone” near 1.1, cut for the lowest 2% near 0.29. Many of the other results were omitted from the sample, so the lowest values are more common in it than they were.

For this test, the system named is TE10. The test is described as follows: relative cell viability vs DMSO, compound alone (fraction); TE10 is an esophageal squamous carcinoma line; higher = less cytotoxic. The following applies: 2 µM; 48 h. As to the method: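 TE10 ESCC cells (1,000/well, 384-well plates) were treated with Selleck bioactive library compounds at 2 uM alone for 48 h. Viability was read by CellTiter-Glo and expressed relative to DMSO wells. Two technical replicates (A, B).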
`NC(=O)N/N=C/c1ccc([N+](=O)[O-])o1` [Nitrofural] registered a relative cell viability of 1.02 ± 0.057.

In turn, `Cc1ccc(S(=O)(=O)c2ccc([N+](=O)[O-])o2)cc1` displayed a relative cell viability of 0.286 ± 0.0092.

For `COc1ccc(/C=C/C(=O)C2(C(=O)/C=C/c3ccc(OC)c(OC)c3)CCCCC2)cc1OC`, the relative cell viability came out at 0.726 ± 0.088.

`Cc1c(F)cc(C(=O)NC2CC2)cc1-c1ccc(C(=O)NCC(C)(C)C)cn1` came in with a relative cell viability of 0.959 ± 0.18.

As to `Cc1c(Nc2ncccc2C(=O)O)cccc1C(F)(F)F` [Flunixin Meglumin], the relative cell viability was 0.994 ± 0.028.

`COc1cc2c(cc1OC)CN(CCc1ccc(NC(=O)c3cccc4c(=O)c5cccc(OC)c5[nH]c34)cc1)CC2` yielded a relative cell viability of 1.03 ± 0.056.

Compound `CNCCc1ccccn1` [Betahistine 2HCl] yielded a relative cell viability of 0.903 ± 0.18.

The compound `COC1=CC(=O)C[C@@H](C)[C@]12Oc1c(Cl)c(OC)cc(OC)c1C2=O` [Griseofulvin] came in with a relative cell viability of 1.12 ± 0.06.

The compound `O[C@@H](COc1cccc2ncccc12)CN1CCN(C2c3ccccc3[C@@H]3[C@H](c4ccccc42)C3(F)F)CC1` (stereo not given in full) registered a relative cell viability of 1.14 ± 0.082.

`CCn1c(N)c(C(=O)NC)c(=O)c2ccc(C#CC(C)(O)COC)nc21` (stereo not given) yielded a relative cell viability of 0.979 ± 0.17.

In turn, `CN(Cc1cnc2nc(N)nc(N)c2n1)c1ccc(C(=O)N[C@@H](CCC(=O)O)C(=O)O)cc1` [Methotrexate] returned a relative cell viability of 0.143 ± 0.0081.

`Cc1nc(=O)c2cc(CN(C)c3ccc(C(=O)N[C@@H](CCC(=O)O)C(=O)O)s3)ccc2[nH]1` [Raltitrexed]: the relative cell viability worked out at 1.07 ± 0.086.

`C#CCC(Cc1cnc2nc(N)nc(N)c2n1)c1ccc(C(=O)N[C@@H](CCC(=O)O)C(=O)O)cc1` (stereo not given in full) [Pralatrexate] showed a relative cell viability of 0.1336 ± 0.00088.

`CC(C)c1cnn2c(NCc3ccccc3)cc(NCCCCCCN)nc12` came in with a relative cell viability of 1.08 ± 0.063.

In turn, `CNC(=O)CN1CCC(Oc2cc3c(Nc4cccc(Cl)c4F)ncnc3cc2OC)CC1` [AZD8931 (Sapitinib)] gave a relative cell viability of 1.21 ± 0.015.

`Cc1c(C(N)=O)cc([N+](=O)[O-])cc1[N+](=O)[O-]` [Dinitolmide] yielded a relative cell viability of 1.0978 ± 0.00018.

Take `Cc1ccccc1C(C(=O)NC1CCCCC1)N(C(=O)Cn1ccnc1C)c1cccc(F)c1` (stereo not given): the relative cell viability is 0.989 ± 0.22.

In the case of `CCCCCCCCCCCCCCCC[N+](C)(C)C` [Cetrimonium Bromide (CTAB)], the relative cell viability turned out to be 1.05 ± 0.039.

For `CC1=NN(c2ccc(C(=O)O)cc2)C(=O)C1=Cc1ccc(-c2cc(C)c(C)cc2[N+](=O)[O-])o1`, the relative cell viability worked out at 1.04 ± 0.022.

Compound `Nc1nc(CC(=O)Nc2ccc(CCNC[C@H](O)c3ccccc3)cc2)cs1` [Mirabegron] came in with a relative cell viability of 0.954 ± 0.11.

Compound `NC(=O)c1cccc(-c2cccc(OC(=O)NC3CCCCC3)c2)c1` yielded a relative cell viability of 1.17 ± 0.024.

On to `CC#CC(=O)Nc1ccc2ncnc(Nc3cccc(Br)c3)c2c1`, for which the relative cell viability stood at 0.773 ± 0.043.

Compound `CN(C)c1ccc(C(=C2C=CC(=[N+](C)C)C=C2)c2ccc(N(C)C)cc2)cc1` [Crystal Violet] showed a relative cell viability of 0.278 ± 0.006.

Take `CN(C)C(=O)c1cc2cnc(Nc3ccc(N4CCNCC4)cn3)nc2n1C1CCCC1`: the relative cell viability is 1.147 ± 0.008.

In the case of `Nc1c(CC(=O)O)cccc1C(=O)c1ccc(Br)cc1` [Bromfenac Sodium], the relative cell viability was determined as 1.09 ± 0.046.
